# Active and inactive are the calls of the source. How the source made its calls: active means hit-call score of the fitted dose curve at least 0.9, where 1 is the maximum; inactive means score below 0.9.
# Assay: CEETOX_H295R_ESTRADIOL: CeeTox H295R High-throughput Steroidogenesis Assay for Estradiol (AID 2283440);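 further: estradiol secreted into medium quantified by LC-MS/MS after dansyl derivatisation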
# Details: actives raise or lower the signal
# Description: CEETOX_H295R is a cell-based, multiplexed-readout assay that uses H295R, a human adrenal gland cell line, with measurements taken at 48 hours after chemical dosing in a 96-well plate.CEETOX_H295R_ESTRADIOL is one of 23 assay component(s) measured or calculated from the CEETOX_H295R assay. It is designed to make measurements of hormone induction, a form of inducible reporter, as detected with absorbance signals by HPLC-MS-MS technology.Data from the assay component CEETOX_H295R_ESTRADIOL was analyzed into 1 assay endpoint. This assay endpoint, CEETOX_H295R_ESTRADIOL, was analyzed with bidirectional fitting relative to DMSO as the negative control and baseline of activity. […] To generalize the intended target to other relatable targets, this assay endpoint is annotated to the steroid hormone intended target family, where the subfamily is estrogens.
# Cell culture and media preparation procedures were conducted in accordance with OECD Test No. 456 guidelines, with minor modifications. H295R cells (ATCC CRL-2128) were expanded for 5 passages and frozen in batches in liquid nitrogen. Prior to the steroidogenesis assay, H295R cells were thawed and passed at least 4 times. The maximum passage was 10. Cells were maintained in a 1:1 mixture of DMEM/F12 supplemented with 5ml/L ITS+ Premix (BD Bioscience) and 12.5 ml/L Nu-Serum (BD Bioscience). After seeding cells into 96-well plates at 50-60% confluency, cells were allowed to adhere overnight. Prior to chemical testing, culture medium was replaced with 175 uL medium containing 10 uM forskolin to stimulate steroidogenesis for 48 hours. Following prestimulation, forskolin medium was replaced with medium containing test chemical solubilized in DMSO (ensuring a final concentration of 0.1% DMSO). Test chemicals were incubated for 48 hours, then the medium was removed and split into 2 vials containing approximately 75uL each, and stored at -80 C prior to hormone analysis. For steroid quantification, media samples were shipped to OpAns, LLC (Durham, NC) on dry ice, and samples were thawed to room temperature prior to liquid-liquid extraction. Steroid hormones were extracted from media samples using methyl tertbutyl ether (MTBE). An extra derivatization with dansyl chloride was included for estrogen (estrone and estradiol) detection only. Steroid hormones were separated by HPLC, eluted using a reverse phase C18 gradient with electrospray positive ionization, followed by quantification by tandem mass spectrometry (MS/MS). Data were acquired on a MassHunter Workstation Acquisition version B03.01 (Agilent Technologies, Inc.) and processed using MassHunter Quantitative Analysis for QQQ. Accuracy was determined for each hormone analyte from 3 standards to determine upper and lower limits of quantification (ULOQ and LLOQ, respectively) using a 7-point standard curve. Precision and accuracy of the extraction and quantification methods were calculated as the percent relative standard deviation (%RSD) of the spiked standards and percent spiked standard recovered, respectively. […] Test medium was removed following chemical exposure, and cell viability was evaluated in the same wells by MTT. MTT procedures were as follows: after removal of test medium, 500 uL of 0.5 mg/ml of 3-[4,5-dimethylthiazol-2-y]2,5-diphenyltetrazoliumbromide solution was added to the cells. Following a 4-hour incubation at 37 C and 5% CO2 to allow formazan-crystal formation, the MTT solution was removed and blue formazan salt crystals were solubilized using 500uL anhydrous isopropanol with shaking for 20 minutes. Absorbance was read at 570 and 650nm using a Packard Fusion microplate reader. Background correction of absorbance units was used to determine percent change relative to controls. […] When a test chemical reduced cell viability to 20% - 70%, the test chemical was diluted 10-fold and re-evaluated, but if cell viability was <20%, then the test chemical was diluted 100-fold and re-evaluated. […]
row,SMILES,outcome
1,O=c1c(-c2ccc(O)cc2)coc2cc(O)ccc12,inactive
2,O=C(O)c1ccccc1C(c1ccc(O)cc1)c1ccc(O)cc1,inactive
3,CCCCCCCCC(=O)O,inactive
4,CCc1nn(C2CCCCC2)c2cc(C3(C#N)CCC(C(=O)O)CC3)ccc12 (stereo not drawn),inactive
5,COc1ccc([N+](=O)[O-])cc1N,inactive
6,CCCCCCCCCCCCCCCS(=O)(=O)Oc1ccccc1,inactive
7,CCCOC(=O)c1ccc(O)cc1,inactive
8,CC#C[C@]1(O)CC[C@H]2[C@@H]3CCC4=CC(=O)CCC4=C3[C@@H](c3ccc(N(C)C)cc3)C[C@@]21C,inactive
9,OC1CCC(C2CCCCC2)CC1 (stereo not drawn),inactive
10,C[C@@H]1C[C@H]2[C@@H]3CCC4=CC(=O)C=C[C@]4(C)[C@@]3(F)[C@@H](O)C[C@]2(C)[C@@]1(O)C(=O)COP(=O)(O)O,inactive
11,Oc1cccc(O)c1,inactive
12,CN1CCC[C@H]1c1cccnc1,inactive
13,Nc1cccc2c(N)cccc12,inactive
